Source: PubChem
HepG2 tox: HepG2 cytotoxicity, counter-screen for TGF-b inhibitors; Potency, µM (top dose mostly 46.1 µM), actives largely listed as cytotoxic; HepG2 CAGA-GFP viability, ATP luminescence, 18 h; 0.76% of 410,000 active
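HepG2 CAGA-GFP cells (1000/well, DMEM with 1% FBS) received compound, then TGF-beta at 500 pg/mL final, and were incubated 18 hours at 37 degrees C. Viability was read by CellTiter-Glo luminescence. Media-only wells were set as complete cell-killing and DMSO as no toxicity.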
ASM inhibitor: human S-ASM enzyme inhibition | P17405 | placental ASM, HMU-PC fluorogenic substrate, 60 min | Potency, µM (doses to about 57.5 µM), most hits filed as inhibitors | 0.006% of 340,000 active | AID 504937
Target sequence (P17405 47-631 limits assumed): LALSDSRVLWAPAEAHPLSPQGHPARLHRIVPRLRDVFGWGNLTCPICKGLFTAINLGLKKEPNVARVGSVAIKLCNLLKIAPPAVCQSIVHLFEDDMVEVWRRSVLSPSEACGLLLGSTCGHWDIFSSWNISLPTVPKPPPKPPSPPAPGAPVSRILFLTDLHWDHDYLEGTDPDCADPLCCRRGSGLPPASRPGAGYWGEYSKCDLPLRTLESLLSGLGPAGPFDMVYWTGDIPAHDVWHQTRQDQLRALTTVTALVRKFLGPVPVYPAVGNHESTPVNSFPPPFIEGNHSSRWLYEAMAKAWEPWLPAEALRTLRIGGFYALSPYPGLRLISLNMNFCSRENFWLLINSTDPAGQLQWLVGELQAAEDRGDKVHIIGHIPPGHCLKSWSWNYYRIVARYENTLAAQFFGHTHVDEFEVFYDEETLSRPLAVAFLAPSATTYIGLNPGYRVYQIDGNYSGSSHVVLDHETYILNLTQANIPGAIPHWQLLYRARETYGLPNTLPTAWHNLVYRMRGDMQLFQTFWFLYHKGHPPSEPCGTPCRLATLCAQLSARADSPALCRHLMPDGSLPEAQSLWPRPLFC
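Fluorogenic HMU-PC substrate (9 uM final) is turned over by placental ASM in 60 min at 37 C after a 10 min compound preincubation. Reaction ended by alkaline stop (pH 10), with fluorescence read at 386/447 nm.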
DT40 TDP1 no CPT: qHTS for Inhibitors of human tyrosyl-DNA phosphodiesterase 1 (TDP1): qHTS in cells in absence of CPT; DT40 Tdp1-/- hTDP1 cells, no CPT, ATP luminescence, 48 h; Potency, µM (highest dose often 46.2 µM), most hits filed as inhibitors; 15% of 420,000 active; AID 686978, 2013; note: nearly all actives have a fitted effect of over 55% in size
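Luminescent ATP content (CellTiter-Glo) served as the growth readout. Knockout chicken DT40 cells expressing human TDP1 were exposed to compounds without camptothecin for a minimum 48 hr at 37 °C.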
TGFb inhibitor: inhibitors of TGF-b signaling; HepG2 CAGA-GFP TGF-b/SMAD3 reporter, GFP fluorescence, 18 h; TGF-beta stimulated, 500 pg/mL final; Potency, µM (highest dose often 46.1 µM), usual class: inhibitors; 1.2% of 410,000 active; note: nearly all actives have a fitted effect of over 65% in size
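HEPG2 CAGA-GFP, 1000 cells/well; 2 h settle, 37 C; cpd via pin tool; TGF-b 500 pg/mL final; 18 h, 37 C; GFP imaging ex488/em500-530; %Activity normalised to -TGF-b and +DMSO controls; CRC fit, curve class.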
DT40 TDP1 CPT: DT40-hTDP1 cell growth loss with CPT; chicken DT40 Tdp1-/-;hTDP1 cells + 20 nM CPT, ATP luminescence, 48 h; Potency, µM (top dose mostly 46.2 µM), actives largely listed as inhibitors; 12% of 420,000 active; note: nearly all actives have a fitted effect of over 55% in size
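Chicken DT40 Tdp1-/- cells stably complemented with human TDP1 were seeded at 400 cells/well in medium containing 20 nM camptothecin, exposed to pin-transferred compounds, and grown at 37 °C for at least 48 hr. Viability was read as ATP luminescence.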
IL-1B inflam inh: blocks inflammasome-driven IL-1 beta release | 4.7% of 360,000 active | activity change, % at 57.5 µM | THP-1 LPS/ATP IL-1B secretion, AlphaLISA, 16 h; stronger effect = lower value; in the data active = activity change below about -50%; inconclusive = mostly about -30% to -49%
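Secreted IL-1B measured by AlphaLISA bead assay after 16 h compound exposure of THP-1 cells; compounds (final up to 57.5 uM) added 1 h before LPS (250 ng/mL) and ATP (1.25 mM) stimulation; lower signal means less secretion.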
Hits are given with their value; - = inactive; ? = inconclusive; . = not tested or not shown. This is a sample that favours compounds with a hit; in the whole collection about 19% have one here. Unless noted, calls come from the whole dose curve; as a rule, active = well fitted curve in the direction sought with a large enough effect; inconclusive = small, poorly fitted or top-dose-only effect, or another doubt; inactive = no such curve, though single readings can be large; an effect the other way counts as inactive or inconclusive.

SMILES	HepG2 tox	ASM inhibitor	DT40 TDP1 no CPT	TGFb inhibitor	DT40 TDP1 CPT	IL-1B inflam inh
CCOC(=O)[C@@H]1[C@H]2COc3ccc(Br)cc3[C@H]2N2C(=O)N(c3ccc(Br)cc3)C(=O)[C@]12C	-	-	?	-	?	-
COc1ccc(C)cc1NC(=O)N1CCC(CN2CCC(C)CC2)CC1	-	.	-	-	-	.
CCOc1ccc(CCNC(=O)c2ccc(=O)[nH]c2)cc1OCC	-	-	-	-	-	-
CC(C)(C)OC(=O)NCc1ccc(NC(=O)c2nc[nH]c2C(=O)N[C@@H](Cc2ccccc2)C(=O)OC(C)(C)C)cc1	-	-	12µM	?	15µM	?
COc1ccc(OC)c(Nc2cc(C(=O)NCCCN3CCOCC3)c3ccccc3n2)c1	-	-	23µM	-	?	-63
CCC(CC)C(=O)N(C)c1c(C)nc2c(OCc3ccccc3OC)cccn12	-	.	14.6µM	-	?	-
CCCC1=NN2C(=N)/C(=C\c3cc(C)n(Cc4ccccc4)c3C)C(=O)N=C2S1	-	-	-	?	-	-
Cc1ccccc1NC(=O)c1cc([N+](=O)[O-])ccc1NCCN1C(=O)CCC1=O	-	-	-	-	-	-
O=C(N/N=C/c1c[nH]c2ccccc12)C1CC1c1ccccc1 (stereo unspecified)	-	-	20.6µM	?	11.6µM	-
O=C(Cn1ccc2cc(S(=O)(=O)N3CCCCC3)ccc21)NCc1ccccc1F	-	-	?	-	?	-
Cn1c(=O)n(C)c2cc([N+](=O)[O-])c(N3CCN(C(=O)c4ccc(Cl)cc4)CC3)cc21	-	-	?	-	?	-80
Cc1ccc(N2CC(C(=O)Nc3ccc(S(=O)(=O)NCC4CCCO4)cc3)CC2=O)cc1C (stereo unspecified)	-	-	?	-	-	-
O=C(NCc1ccc(F)cc1)C1(S(=O)(=O)c2ccc(Cl)cc2)CC1	-	-	-	-	-	-
CC(=O)NC(C)c1nc2ccccc2n1Cc1ccccc1Cl (stereo unspecified)	-	.	?	-	?	.
CCc1cccc(C)c1NC(=O)CN1CCCN(Cc2ccccc2Cl)S1(=O)=O	-	.	23.1µM	-	?	.
Cc1ccc(N2C(=O)CCSC23C(=O)N(Cc2ccc(F)cc2)c2ccccc23)cc1 (stereo unspecified)	-	.	8.2µM	?	8.2µM	.
O=C1c2cccc3cccc(c23)C(=O)N1CCCN1CCN(c2ccc(F)cc2)CC1	-	-	?	?	?	-
COC(=O)COc1ccc(S(=O)(=O)Nc2ccc3c(c2)OCCO3)cc1C	-	-	?	-	?	-73.4
Cc1cc(C)cc(N(CC(=O)N/N=C/c2ccncc2)S(=O)(=O)c2ccccc2)c1	-	-	-	-	-	-54.0
COc1ccc(/C=N/OCC(=O)N2CCCC2)c(OC)c1	-	-	-	-	-	-
COc1ccccc1N1CCN(C(=O)c2ccc3[nH]c4c(c3c2)CCCC4)CC1	-	-	?	-	?	-75.7
Cc1ccc(NC(=O)COC(=O)C2COc3ccccc3O2)cc1 (stereo unspecified)	-	-	-	-	-	-
CC1ON=C(c2ccc(F)cc2)NC1=O (stereo unspecified)	-	.	-	-	-	-
Cc1ccc(C(C)C)c(OCC(=O)N/N=C/c2cccn2C)c1	-	-	15µM	?	?	-
COc1ccc(CNc2ncc(-c3ccccc3)n2C)c(OC)c1OC	-	-	15µM	-	?	-
O=c1[nH]cnc2c1ncn2[C@H]1C[C@H](O)[C@@H](CO)O1	-	.	?	-	12.6µM	.
